Potency data for 55 compounds are collected here from PubChem BioAssay (NCATS).

Values joined by “and” are separate entries in the source; they are usually repeats but may differ in a detail not shown here. Equal entries are not always repeated. Inconclusive results are not listed. Active and inactive are the calls of the source. Unless noted, calls follow the shape of the full dose curve.

A short description of test [1]: qHTS for Inhibitors of the Functional Ribonucleoprotein Complex (vRNP) of Lassa (LASV) Arenavirus: LASV Primary Screen - GLuc reporter signal (AID 1347082; calls by dose curve; tested in HEK293 reporter line; also: nearly all actives have a fitted effect of over 60% in size). In general terms: In qHTS, concentration-response curves come from the screen itself.
Test [2] can be described thus: qHTS for Inhibitors of the Functional Ribonucleoprotein Complex (vRNP) of Lassa (LASV) Arenavirus: Viability assay - alamar blue signal for LASV Primary Screen (AID 1347083; calls by dose curve; tested in HEK293 reporter line; also: nearly all actives have a fitted effect of over 80% in size).
Test [3] in a line: qHTS for Inhibitors of the Functional Ribonucleoprotein Complex (vRNP) of Lymphocytic Choriomeningitis Arenaviruses (LCMV): Viability assay - alamar blue signal for LCMV Primary Screen (AID 1347085; calls by dose curve; tested in HEK293 reporter line; also: nearly all actives have a fitted effect of over 80% in size).
Test [4] concerns the target Nucleoprotein (Lymphocytic choriomeningitis virus (strain Armstrong)) (UniProt P09992). Nature of the test: qHTS for Inhibitors of the Functional Ribonucleoprotein Complex (vRNP) of Lymphocytic Choriomeningitis Arenaviruses (LCMV): LCMV Primary Screen - GLuc reporter signal (AID 1347086). Also: nearly all actives have a fitted effect of over 70% in size.
Potency is read from the fitted curve at half-maximal effect.

Nucleoprotein (Lymphocytic choriomeningitis virus (strain Armstrong)), sequence (P09992 whole entry, looked up): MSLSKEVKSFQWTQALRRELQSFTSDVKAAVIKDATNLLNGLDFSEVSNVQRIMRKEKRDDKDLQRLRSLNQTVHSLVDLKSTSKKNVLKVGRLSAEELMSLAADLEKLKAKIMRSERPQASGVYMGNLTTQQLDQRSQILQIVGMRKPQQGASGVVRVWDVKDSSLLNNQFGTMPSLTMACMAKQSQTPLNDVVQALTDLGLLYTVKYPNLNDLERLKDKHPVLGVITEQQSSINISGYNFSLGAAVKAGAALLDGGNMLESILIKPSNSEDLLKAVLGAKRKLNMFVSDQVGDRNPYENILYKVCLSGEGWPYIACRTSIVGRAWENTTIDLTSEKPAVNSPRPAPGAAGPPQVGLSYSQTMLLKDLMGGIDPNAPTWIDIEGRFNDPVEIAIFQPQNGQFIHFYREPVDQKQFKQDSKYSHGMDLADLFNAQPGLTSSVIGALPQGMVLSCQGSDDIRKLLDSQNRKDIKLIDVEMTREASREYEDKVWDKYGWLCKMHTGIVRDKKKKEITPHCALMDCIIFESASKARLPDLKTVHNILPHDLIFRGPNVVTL

With `CN(C)CCc1c[nH]c2ccc(C[C@H]3COC(=O)N3)cc12`, the Potency entry in test [1], in test [2], in test [3] and in test [4] was “inactive” throughout.
With `CCCN1C[C@H](CSC)C[C@@H]2c3cccc4[nH]cc(c34)C[C@H]21`, the Potency entry in test [1], in test [2], in test [3] and in test [4] was “inactive” in each case.
Take `COc1cc2c(cc1OC)[C@@H]1CC(=O)[C@@H](CC(C)C)CN1CC2`: the Potency result in test [1], in test [2], in test [3] and in test [4] was “inactive” in each case.
Turning to `CC1=C(C(=O)O)N2C(=O)[C@@H](NC(=O)[C@H](N)c3ccccc3)[C@H]2SC1`, the Potency entry in test [1], in test [2], in test [3] and in test [4] was “inactive” each time.
For `O=C1NC(c2ccccc2)(c2ccccc2)C(=O)N1COP(=O)(O)O`, the Potency entry in test [1], in test [2], in test [3] and in test [4] was “inactive” throughout.
With `Cn1c(=O)c2c(ncn2CC(O)CO)n(C)c1=O` (stereo not given), the Potency result in test [1], in test [2], in test [3] and in test [4] was “inactive” in each case.
Take `CC(C)NCC(O)c1ccc(O)c(O)c1` (stereo not given): the Potency result in test [1], in test [2], in test [3] and in test [4] was “inactive” throughout.
In the case of `CCC[C@H](N[C@@H](C)C(=O)N1[C@H](C(=O)O)C[C@@H]2CCCC[C@@H]21)C(=O)OCC`, the Potency entry in test [1], in test [2], in test [3] and in test [4] was “inactive” throughout.
Regarding `O=C(CCCCCCC(=O)Nc1ccccc1)NO`, the Potency result in test [1] and in test [4] was “inactive” throughout. The Potency in test [2] was 8.91 µM (active) and 7.69 µM (active); in test [3], 7690 nM (active).
For the compound `O=C1[C@H](CC[C@H](O)c2ccc(F)cc2)[C@@H](c2ccc(O)cc2)N1c1ccc(F)cc1`, the Potency result in test [1], in test [2], in test [3] and in test [4] was “inactive” throughout.
Turning to `CCCCCOC(=O)Nc1nc(=O)n([C@@H]2O[C@H](C)[C@@H](O)[C@H]2O)cc1F`, the Potency entry in test [1], in test [2], in test [3] and in test [4] was “inactive” in each case.
Regarding `CCCN(CCC)CCc1cccc2c1CC(=O)N2`, the Potency entry in test [1], in test [2], in test [3] and in test [4] was “inactive” each time.
`Cc1c(OCC(F)(F)F)ccnc1CS(=O)c1nc2ccccc2[nH]1` (stereo not given): the Potency result in test [1], in test [2], in test [3] and in test [4] was “inactive” each time.
In the case of `COc1cc(Cc2cnc(N)nc2N)cc(OC)c1OC`, the Potency result in test [1], in test [2], in test [3] and in test [4] was “inactive” throughout.
In the case of `CC(c1cc2ccccc2s1)N(O)C(N)=O` (stereo not given), the Potency entry in test [1], in test [2], in test [3] and in test [4] was “inactive” throughout.
Regarding `CN1CCN(CCCN2c3ccccc3Sc3ccc(Cl)cc32)CC1`, the Potency entry in test [1], in test [2], in test [3] and in test [4] was “inactive” in each case.
Turning to `CC(C)OC(=O)C(C)(C)Oc1ccc(C(=O)c2ccc(Cl)cc2)cc1`, the Potency result in test [1], in test [2], in test [3] and in test [4] was “inactive” each time.
For `CC(C)C[C@H](NC(=O)[C@H](CCc1ccccc1)NC(=O)CN1CCOCC1)C(=O)N[C@@H](Cc1ccccc1)C(=O)N[C@@H](CC(C)C)C(=O)[C@@]1(C)CO1`, the Potency in test [1] was 485 nM (active); in test [2], 432 nM (active); in test [3], 544 nM (active); in test [4], 385 nM (active).
Turning to `Oc1ccc(C2CNCCc3c2cc(O)c(O)c3Cl)cc1` (stereo not given), the Potency entry in test [1], in test [2], in test [3] and in test [4] was “inactive” throughout.
In the case of `NC[C@H](O)c1ccc(O)c(O)c1`, the Potency entry in test [1], in test [2], in test [3] and in test [4] was “inactive” throughout.
Regarding `Cc1ccc(-c2cc(C(F)(F)F)nn2-c2ccc(S(N)(=O)=O)cc2)cc1`, the Potency entry in test [1], in test [2], in test [3] and in test [4] was “inactive” in each case.
As for `Cc1c(O)cccc1C(=O)N[C@@H](CSc1ccccc1)[C@H](O)CN1C[C@H]2CCCC[C@H]2C[C@H]1C(=O)NC(C)(C)C`, the Potency entry in test [1], in test [2], in test [3] and in test [4] was “inactive” in each case.
Consider `C[C@@H]1CC(=O)NN=C1c1ccc(NN=C(C#N)C#N)cc1`, for which the Potency entry in test [1], in test [2], in test [3] and in test [4] was “inactive” each time.
In the case of `CCn1cc(C(=O)O)c(=O)c2ccc(C)nc21`, the Potency result in test [1], in test [2], in test [3] and in test [4] was “inactive” each time.
For `COCCCOc1cc(C[C@@H](C[C@H](N)[C@@H](O)C[C@H](C(=O)NCC(C)(C)C(N)=O)C(C)C)C(C)C)ccc1OC`, the Potency entry in test [1], in test [2], in test [3] and in test [4] was “inactive” in each case.
`CC(=O)Nc1nnc(S(N)(=O)=O)s1`: the Potency result in test [1], in test [2], in test [3] and in test [4] was “inactive” each time.
For `COc1ccc([C@@H]2Sc3ccccc3N(CCN(C)C)C(=O)[C@@H]2OC(C)=O)cc1`, the Potency entry in test [1], in test [2], in test [3] and in test [4] was “inactive” each time.
As for `Cc1ccc(C)c(OCCCC(C)(C)C(=O)O)c1`, the Potency result in test [1], in test [2], in test [3] and in test [4] was “inactive” in each case.
Turning to `CC(=O)CCCCn1c(=O)c2c(ncn2C)n(C)c1=O`, the Potency entry in test [1], in test [2], in test [3] and in test [4] was “inactive” throughout.
Turning to `Clc1ccc2c(c1)C(N1CCNCC1)=Nc1ccccc1O2`, the Potency result in test [1], in test [2], in test [3] and in test [4] was “inactive” each time.
Regarding `CN/C(=C\[N+](=O)[O-])NCCSCc1ccc(CN(C)C)o1`, the Potency result in test [1], in test [2], in test [3] and in test [4] was “inactive” in each case.
For the compound `O=C(O)c1cn(C2CC2)c2cc(N3CCNCC3)c(F)cc2c1=O`, the Potency entry in test [1], in test [2], in test [3] and in test [4] was “inactive” throughout.
For `CCCCNc1ccc(C(=O)OCCOCCOCCOCCOCCOCCOCCOCCOCCOC)cc1`, the Potency entry in test [1], in test [2], in test [3] and in test [4] was “inactive” in each case.
Take `Nc1[nH]c(=O)ncc1F`: the Potency result in test [1], in test [2], in test [3] and in test [4] was “inactive” throughout.
On to `CC(CN(C)C)CN1c2ccccc2CCc2ccccc21` (stereo not given), for which the Potency entry in test [1], in test [2], in test [3] and in test [4] was “inactive” throughout.
On to `NC(=Nc1ccccc1)Nc1ccccc1`, for which the Potency result in test [1], in test [2], in test [3] and in test [4] was “inactive” throughout.
For `CCc1nc(N)nc(N)c1-c1ccc(Cl)cc1`, the Potency entry in test [1] and in test [4] was “inactive” throughout. Further, the values for the Potency in test [2] and in test [3] were 38500 nM (active) and 7690 nM (active), respectively.
In the case of `NS(=O)(=O)Cc1noc2ccccc12`, the Potency entry in test [1], in test [2], in test [3] and in test [4] was “inactive” throughout.
Regarding `CC(C)NCC(O)COc1cccc2[nH]ccc12` (stereo not given), the Potency result in test [1], in test [2], in test [3] and in test [4] was “inactive” throughout.
With `CC1(C)S[C@@H]2[C@H](NC(=O)[C@H](N)c3ccccc3)C(=O)N2[C@H]1C(=O)O`, the Potency entry in test [1], in test [2], in test [3] and in test [4] was “inactive” each time.
As for `CCOC(=O)Nc1ccc2c(c1)N(C(=O)CCN1CCOCC1)c1ccccc1S2`, the Potency result in test [1], in test [2], in test [3] and in test [4] was “inactive” in each case.
In the case of `CC[C@@]1(O)C(=O)OCc2c1cc1n(c2=O)Cc2cc3c(CN(C)C)c(O)ccc3nc2-1`, the Potency in test [1] was 8630 nM (active); in test [2] it was 2.82 µM (active) and 1.09 µM (active); in test [3] it was 1720 nM (active); in test [4] it was 2.82 µM (active) and 3.06 µM (active).
For `CC[C@@H]([C@H](C)O)n1ncn(-c2ccc(N3CCN(c4ccc(OC[C@@H]5CO[C@@](Cn6cncn6)(c6ccc(F)cc6F)C5)cc4)CC3)cc2)c1=O`, the Potency result in test [1], in test [2], in test [3] and in test [4] was “inactive” in each case.
For `CN1CCN(C2=Nc3cc(Cl)ccc3Nc3ccccc32)CC1`, the Potency result in test [1], in test [2], in test [3] and in test [4] was “inactive” in each case.
For the compound `Cc1cn[nH]c1`, the Potency result in test [1], in test [2], in test [3] and in test [4] was “inactive” in each case.
For the compound `CC(N)C12CC3CC(CC(C3)C1)C2` (stereo not given), the Potency result in test [1], in test [2], in test [3] and in test [4] was “inactive” throughout.
As for `CC(=O)Oc1ccccc1C(=O)Nc1ncc([N+](=O)[O-])s1`, the Potency entry in test [1], in test [2], in test [3] and in test [4] was “inactive” each time.
Consider `COc1cc(C(=O)NCc2ccc(OCCN(C)C)cc2)cc(OC)c1OC`, for which the Potency result in test [1], in test [2], in test [3] and in test [4] was “inactive” throughout.
For `COCCCC/C(=N\OCCN)c1ccc(C(F)(F)F)cc1`, the Potency entry in test [1], in test [2], in test [3] and in test [4] was “inactive” in each case.
For the compound `CN(C)CC[C@@H](c1ccc(Br)cc1)c1ccccn1`, the Potency result in test [1], in test [2], in test [3] and in test [4] was “inactive” in each case.
Regarding `CC1Cc2ccccc2N1NC(=O)c1ccc(Cl)c(S(N)(=O)=O)c1` (stereo not given), the Potency result in test [1], in test [2], in test [3] and in test [4] was “inactive” each time.
In the case of `CN(C)CCOC(C)(c1ccccc1)c1ccccn1` (stereo not given), the Potency result in test [1], in test [2], in test [3] and in test [4] was “inactive” in each case.
On to `CCCc1cc(=O)[nH]c(=S)[nH]1`, for which the Potency result in test [1], in test [2], in test [3] and in test [4] was “inactive” each time.
Take `COc1ccccc1OCC(O)CN1CCN(CC(=O)Nc2c(C)cccc2C)CC1` (stereo not given): the Potency result in test [1], in test [2], in test [3] and in test [4] was “inactive” throughout.
`COc1ccc2nc(S(=O)Cc3ncc(C)c(OC)c3C)[nH]c2c1` (stereo not given): the Potency result in test [1], in test [2], in test [3] and in test [4] was “inactive” each time.
